# Screening results (PubChem)
# A549 viability: A549 cytotoxicity, counter-screen for Nrf2 inhibitors. A549 ARE-Fluc cells, CellTiter-Fluor viability, 18-24 h. Potency, µM (doses to about 46 µM), inactives show at the highest dose activity change, negative = cytotoxicity, hits mostly inhibitors. 390,000 tested, 0.16% active; note: % is set by controls: 0 for no effect and ±100 for the full control effect
#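 Cytotoxicity counterscreen: CellTiter-Fluor fluorescence was measured in A549 ARE_Fluc cells after 18-24 h of compound exposure in a concentration series. The subsequent BugLite luminescent read reports ARE-luciferase activity.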
# Nrf2 inh: blocks Nrf2 signaling; A549 ARE-Fluc reporter, luciferase luminescence, 18-24 h; Potency, µM (highest dose often 46 µM), for the others: top-dose activity change, negative = inhibition, actives largely listed as inhibitors; 360,000 tested, 2.1% active; AID 504444; note: % is set by controls: 0 for no effect and ±100 for the full control effect; nearly all actives have a fitted effect of over 60% in size
#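 A549 ARE_Fluc cells, 5000/well, 5% FBS OPTI-MEM; compounds in dose-response, 18-24 h at 37 °C/5% CO2; CellTiter-Fluor viability read (Ex 405/Em 525), then BugLite luciferase luminescence = Nrf2 activity.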
# PINK1 modulator: modulators of PINK1 expression; 410,000 tested, 0.2% active; PINK1 immunofluorescence, high-content cytometry, 24 h; Potency, µM (series often up to 76.6 µM), without a hit: top-dose activation (PINK1 increase), usual class: activators; active = well fitted activation curve with a large enough effect; inconclusive = small, poorly fitted or top-dose-only effect; cell line not stated here; note: % of control where 0% means no effect; nearly all actives have a fitted effect of over 65% in size
#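 Decision-based qHTS: stable cells, 24 h exposure to five compound concentrations, CCCP as control. Fixed cells stained for PINK1 plus nuclear, mitochondrial and cell markers, cytometer read.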
# Epigenetic derep: derepresses silenced GFP reporter in murine cells | Potency, µM (highest dose often 53.9 µM), inactives show at the top dose GFP activation, most hits filed as activators | murine LDR cells, GFP reporter derepression, 30 h | AID 1865 | 280,000 tested, 0.2% active; note: % of control where 0% means no effect; nearly all actives have a fitted effect of over 60% in size
#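 Murine LDR cells carrying a silenced, genomically integrated CMV-driven GFP reporter were exposed to compound for 30 hours at 37 C. After PBS washes, GFP-positive cells (20–120 um objects) were counted by laser-scanning microplate cytometry.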
# Nrf2 activator: activators of Nrf2 (ARE) signaling. AID 624171. Potency, µM (doses to about 46.1 µM), for inactives: at the top dose activation, actives largely listed as activators. 410,000 tested, 0.31% active. AREc32 ARE-luciferase reporter (MCF7-derived line), luminescence, 24 h; note: % of control where 0% means no effect; nearly all actives have a fitted effect of over 65% in size
#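 Steps: seed AREc32_Fluc cells (1000/well, 5% FBS OPTI-MEM); incubate overnight at 37 deg C; add 23 nL compound; incubate 24 hr; add Steady-Glo; hold 30 min RT; read luminescence.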
# * hit, by the source's call; ? = inconclusive; / = no result shown; ! = repeats disagree; [ ] = remark or other dose. In the library only some 2.4% were active in any assay of this set; here they are far more common. Unless noted, calls come from the whole dose curve; as a rule, active = well fitted curve in the direction sought with a large enough effect; inconclusive = small, poorly fitted or top-dose-only effect, or another doubt; inactive = no such curve, though single readings can be large; an effect the other way counts as inactive or inconclusive. Potency is the fitted concentration of half-maximal effect.
SMILES,A549 viability,Nrf2 inh,PINK1 modulator,Epigenetic derep,Nrf2 activator
COc1ccc(N(C(=O)c2cc3ccccc3oc2=O)C2C=CS(=O)(=O)C2)cc1 (configuration not stated),2.2%,9.7%,3.8%,1.3%,17.8µM*
O=C(Cc1ccc(Br)cc1)NO,/,/,2.9%,/,/
CS(=O)(=O)Nc1cccc(-c2cc(F)c(S(=O)(=O)N3CCN(S(=O)(=O)c4ccc5c(c4)OCCO5)CC3)cc2F)c1,-0.2%,-21.8%,/,/,/
COc1cccc([C@@H]2Oc3ccc(OC)cc3C[C@H]2OC(=O)NS(=O)(=O)c2ccc(C)cc2)c1,/,/,/,2.3%,/
COC(=O)c1c(C)oc2ccc(N(C(=O)c3ccncc3)S(=O)(=O)c3ccc4ccccc4c3)cc12,-23.0%,23.1µM*,1.9%,3.1%,3.1%
CCc1ccc(C(=O)c2cn(CC(=O)Nc3cc(OC)ccc3OC)c3ccc(Cl)cc3c2=O)cc1,1.1%,6.2%,1.0%,-3.1%,0.1%
O=C(Nc1cccc(S(=O)(=O)N2CCCCC2)c1)c1ccc(Cl)nc1,-7.3%,20.6µM*,9.5%,/,-0.4%
O=S(=O)(NCCc1cn(S(=O)(=O)c2ccccc2)c2ccccc12)c1ccccc1,-0.3%,10.7%,-1.2%,/,/
CCC(C)Nc1nc2c(c(=O)n(C)c(=O)n2C)n1Cc1ccc(Cl)cc1 (configuration not stated),?,?,4.9%,0.0%,3.3%
O=C(Nc1nnc(Cc2ccc(Cl)cc2)s1)C1CCN(C(=O)c2ccco2)CC1,-5.6%,16.4µM*,0.3%,/,/
CC(C)COc1ccc(CN=C(N)N=C(N)N)cc1Cl,-3.2%,4.8%,5.0%,-1.0%,2.6%
Cc1ccc(/C=C2\SC(=S)N(CCCC(=O)Nc3ccccn3)C2=O)cc1,?,2.31µM*,12.1%,0.3%,-2.2%
Cc1ccc2c(c1)C(N1CCCC1=O)CC(c1ccco1)N2 (configuration not stated),-2.9%,?,-0.8%,1.7%,11.2µM*
Cc1cccc(-c2nc(=S)c3c(n2Cc2ccco2)CCCC3)c1,-12.4%[1.84 µM],5.7%,-5.0%[38.3 µM],-1.0%,8.5%
COC(=O)C(=Cc1ccc(-c2ccsc2C(=O)OC)o1)C(=O)OC,?,1.4%,-0.7%,2.0%,12.6µM*
O=C(CCCN1C(=O)/C(=C\c2ccccc2)SC1=S)Nc1ccc(C(=O)O)cc1,1.6%,0.8%,0.0%,/,-0.5%
CCOC(=O)c1ccccc1NC(=O)Cc1ccc(OC)c(S(=O)(=O)N2CCOCC2)c1,-24.8%,18.4µM*,-1.2%,/,-0.1%
CC(C)C(=O)NC(c1ccc(Cl)cc1Cl)c1ccc2cccnc2c1O (configuration not stated),?,13µM*,5.5%,/,3.8%
N#C/C(=C\c1ccc(N2CCOCC2)o1)c1ccccc1,-2.9%,?,/,11.2µM*,14.1µM*
O=C(NCCNc1ccnc2cc(Cl)ccc12)c1ccccc1F,-10.3%,18.4µM*,3.9%,/,3.7%
CC(=O)C1CCC2C3CCC4=CC(=O)CC[C@]4(C)[C@@]3(F)C(O)C[C@]12C (some centres not stated),-3.6%,2.91µM*,4.9%,3.8%,-0.3%
CCCSc1ncc(Cl)c(C(=O)N(Cc2ccc(Cl)cc2)Cc2ccco2)n1,-5.1%,20.6µM*,2.5%,1.9%,4.7%
O=C(c1ccc(S(=O)(=O)NCC2CCCO2)cc1)N1CCc2ccccc21 (configuration not stated),-21.7%,25.9µM*,-1.3%,-2.1%,-0.6%
CC(NC(=O)C1CCCC1)c1ccc(Br)cc1 (configuration not stated),17.4%,25.9µM*,-0.3%,/,2.6%
Cc1cccc(C)c1NC(=O)Cn1c(=O)n(Cc2ccc3c(c2)OCO3)c(=O)c2oc3ccccc3c21,4.9%,23.6%,1.4%,?,-0.2%
SMILES,A549 viability,Nrf2 inh,PINK1 modulator,Epigenetic derep,Nrf2 activator
COc1cc(OC)c(C(=O)C=Cc2ccc(OC)c(OC)c2)c(OC)c1,-21.6%,?,-2.1%,/,11.2µM*
COC(=O)CCC(=O)OC1(C)C(=O)C2=COC(c3ccc(OC)cc3)=CC2=C(Br)C1=O (configuration not stated),-1.1%,22.6%,-0.4%,-0.1%,6.0%
CCN(CC)S(=O)(=O)c1cc(NC(=O)COC(=O)c2c(C)noc2C)ccc1C,?,20.6µM*,0.7%,/,-0.5%
C=C(C)c1cccc(C(C)(C)NC(=O)Nc2cc(C)ccn2)c1,?,14.6µM*,21.3%,0.0%,2.9%
COc1cccc(N=C2SC(C(=O)Nc3ccc(F)cc3)CC(=O)N2C)c1 (configuration not stated),?,20.6µM*,/,-1.0%,0.4%
CCOc1ccc(NC(=O)c2ccc(F)c(S(=O)(=O)N3CCN(c4ccccn4)CC3)c2)cc1,-13.9%,?,2.2%[38.3 µM],7.5%,0.6%
O=C(Nc1nccs1)C1CCN(S(=O)(=O)c2c(Cl)cccc2Cl)CC1,-12.0%,16.4µM*,-0.5%,1.2%,-0.3%
COc1ccccc1CC(=O)Nc1nc(-c2ccc(F)c(F)c2)cs1,-4.0%,23.1µM*,5.1%,/,4.2%
CC1CNCCN1S(=O)(=O)c1cccc2cnccc12 (configuration not stated),-6.8%,18.4µM*,0.2%,0.6%,6.6%
CC(C)(C)c1ccc(C(=O)NCc2cccnc2)cc1,-3.9%,0.7%,-0.4%,2.9%,0.3%
Cc1ccc(-c2nn3c(C)nnc3c3ccccc23)cc1S(=O)(=O)NC(C)c1ccccc1 (configuration not stated),5.7%,?,6.1%,-0.1%,11.8%
CCOc1ccc(NS(=O)(=O)c2ccc(C(=O)N3CCN(c4ncccn4)CC3)cc2)cc1,-21.3%,16.4µM*,-0.5%,-1.1%,2.3%
O=C(Cc1ccccc1)Nc1ncnc2c1C(c1ccccc1)c1c(ccc3ccccc13)O2 (configuration not stated),?,5.17µM*,0.3%,/,5.1%
CC(=O)N1CCN(c2ncnc3sc(-c4ccccc4)cc23)CC1,-7.6%,?,3.5%,0.1%,-0.4%
Brc1ccc(/C=C2\C=Cc3ccccc32)cc1,/,/,1.7%,/,/
CCOC(=O)N1CCC(NC(=O)c2ccc3c(c2)N(Cc2ccc(C)cc2)CCS3)CC1,-0.7%,-25.8%,2.0%,-0.8%,3.1%
COc1cccc(-c2nc(CS(=O)(=O)CC(=O)NC3CCC(C)CC3)c(C)o2)c1 (configuration not stated),-9.4%,?,-1.4%,/,-0.2%
Cc1cc(O)cc2c1O[C@](C)(CCC(=O)O)CC2,/,/,3.2%,/,/
O=C(Nc1ccc(S(=O)(=O)NC2CCCCC2)cc1)c1ccc(Br)o1,-12.6%,14.6µM*,-3.4%[38.3 µM],-2.1%,-0.1%
O=C(CC1C(=O)NCCN1CC1CCCCC1)NCc1ccccc1Cl (configuration not stated),-0.9%,0.3%,-0.9%,-0.2%,0.3%
COc1ccc(N2CCN(S(=O)(=O)c3ccc4c(c3)CCCN4C(C)=O)CC2)cc1,-0.8%,/,-1.2%,0.0%,-0.9%
COc1cccc(N2CCN(CC(=O)Nc3nnc(-c4ccccc4)s3)CC2)c1,-19.8%,11.6µM*,2.5%,-1.1%,2.5%
CCOC(=O)N1CCC(NC(=O)c2ccc3c(c2)N(C)C(=O)/C(=C/c2cccc(OC)c2)S3)CC1,8.4%,16.4µM*,8.1%,/,-0.4%
